# In paper PMC4552634, “A New Set of Chemical Starting Points with Plasmodium falciparum Transmission-Blocking Potential for Antimalarial Drug Discovery” (PLoS ONE, 2015):
# The whole screen tested about 13,000 compounds, of which about 3,200 (25%) showed an effect of 50% or more. Some of the results follow.
# System: P. falciparum stage V gametocytes
# Design: BacTiter-Glo ATP luminescence viability of purified stage V gametocytes in 384-well plates, per cent inhibition versus DMSO
# Conditions: 48 h, 5 µM; inhibitor
row,Compound,% Inhibition
1,Cc1[nH]c(C)c([N+](=O)[O-])c(=O)c1-c1ccc(Oc2ccccc2)cc1 [TCMDC-135779],22.46%
2,Cc1[nH]c(C)c(-c2ccc(Oc3cc(Cl)cc(Cl)c3)cc2)c(=O)c1Br [TCMDC-137392],48.81%
3,Cc1cccc2nc(-c3cccc(-c4cccc(CNCCc5ccncc5)c4)c3)[nH]c12.O=C(O)C(F)(F)F [TCMDC-132844],3.347%
4,O=c1cc(NCCCNCc2ccc3c(c2)OC(F)(F)O3)[nH]c2ccccc12 [TCMDC-139426],-44.23%
5,CCCN(CC1CC1)c1ncc(-c2cccc(CNCCC3CCCN3C)c2)cn1 (centres unmarked) [TCMDC-133142],40.53%
6,Cc1noc(C)c1-c1cccc(CNCc2ccc(-c3ccc(-c4nc5cc(F)ccc5[nH]4)s3)cc2)c1.O=C(O)C(F)(F)F [TCMDC-133054],12.51%
7,Cc1cccc2[nH]c(-c3cccc(-c4ccc(NC(=O)Nc5ccc(Cl)c(Cl)c5)cc4)c3)nc12 [TCMDC-133275],-0.4815%
8,CC(C)CNCc1cccc(-c2ccc(CN(CCCN3CCN(C)CC3)C(=O)CCC3CCCC3)cc2)c1 [TCMDC-140558],107.6%
9,O=[N+]([O-])c1cccc(NC(=S)N2CCCN(Cc3ccc(Cl)cc3Cl)CC2)c1 [TCMDC-141017],68.72%
10,COc1ccc(NC(=O)/C=C/c2ccccc2Cl)cc1OCCN1CCC(c2nc3ccccc3[nH]2)CC1 [TCMDC-140921],-39.17%
11,Cc1[nH]c(C)c(-c2ccc(CCc3ccc(N)cc3)cc2)c(=O)c1Cl [TCMDC-135678],70.67%
12,COc1ccc(CCNc2nc(NCCc3cnc[nH]3)nc(NCc3cccc4ccccc34)n2)cc1OC [TCMDC-139244],77.02%
13,COc1ccc(CN2CCC(CNC(C)c3cccc4ccccc34)CC2)cc1 (centres unmarked) [TCMDC-141341],-19.33%
14,Cc1ccc(NS(=O)(=O)c2ccc(-c3ccccc3)cc2)c(Cn2cnc(N3CCCNCC3)cc2=O)c1 [TCMDC-133150],3.416%
15,CCN1CCN(CCCNc2c3ccc(Cl)cc3nc3ccc(O)cc23)CC1 [TCMDC-137583],70.77%
16,N#Cc1ccc(CN2CCCN(c3ccc(NC(=O)c4ccc(F)cc4)cc3)CC2)cc1 [TCMDC-134984],-24.83%
17,C=CCN1C(=O)C(=Cc2cc(Br)ccc2O)SC1=Nc1ccccc1 [TCMDC-124119],53.26%
18,COc1ccc(NC(=O)Nc2cccc(-c3cccc(-c4nc5ccccc5[nH]4)c3)c2)cc1 [TCMDC-133246],-3.32%
19,c1ccc2cc3c(Nc4ccc(N5CCCCC5)cc4)ccnc3cc2c1 [TCMDC-123505],-37.48%
20,O=C(Nc1cccc(-c2cc3ccccc3[nH]2)c1)C1CCN(Cc2ccccc2O)CC1 [TCMDC-124628],-2.419%
21,CCC(Cc1ccccc1)c1cc(O)c(Cc2ccc(-c3ccccc3)cc2)c(=O)o1 (stereo not drawn) [TCMDC-140730],-3.123%
22,CCOc1ccc(-c2nonc2NC(=O)c2ccc(OC(C)C)cc2)cc1OCC [TCMDC-125276],7.159%
23,CC1(C)N=C(N)N=C(N)N1OCOc1cc(Cl)c(Cl)cc1Cl [TCMDC-131783],42.76%

row,Compound,% Inhibition
1,CCN(CC)CCCC(C)Nc1cc(C)nc2cc(Cl)ccc12 (stereo not drawn) [TCMDC-124246],33.92%
2,CCCCN1CCN(CCCNc2c3ccccc3nc3ccccc23)CC1 [TCMDC-137572],99.41%
3,CCOC(=O)c1ccc(NC(=O)Nc2cccc(-c3ccc(-c4nc5ccccc5[nH]4)cc3)c2)cc1 [TCMDC-133266],-19.34%
4,CN(C)CCCOc1cc(NC(=O)Nc2ccc(-c3ccncc3)c3ccccc23)ccc1I [TCMDC-139136],21.74%
5,CCCNCCc1ccc(NS(=O)(=O)c2cccc(-c3ccc(Cl)cc3)c2)cc1 [TCMDC-141448],32.49%
6,CC(O)C1CCCCN1C(=O)c1ccc(-c2ccc(-c3nc4ccccc4[nH]3)s2)cc1 (stereo not drawn) [TCMDC-132330],-3.595%
7,O=C(CN1CCN(C(C(=O)Nc2cc(C(F)(F)F)ccc2Cl)c2ccccc2)CC1)NC1CC1 (centres unmarked) [TCMDC-125267],8.518%
8,O=C(Nc1ccc([N+](=O)[O-])cc1)Nc1cc(C(F)(F)F)ccc1F [TCMDC-124367],-37.77%
9,Cc1cc(N)c2cc(NC(=O)CCC(=O)Nc3ccc4nc(C)cc(N)c4c3)ccc2n1 [TCMDC-139503],21.97%
10,CCSc1ccccc1CON1C(N)=NC(N)=NC1(C)C [TCMDC-131324],26.32%
11,O=C1C(C2CCC(c3ccc(Cl)cc3)CC2)=C2OCC3COC2(O3)c2ccccc21 (stereo not drawn) [TCMDC-138169],65.18%
12,O=C(/C=C/c1ccc(Cl)c(Cl)c1)NCCCCCCN1CCN(C(=O)Nc2cccc(Cl)c2)CC1 [TCMDC-135831],-35.92%
13,COc1cc(C(C)C)ccc1C1CCN(CCCCNC(=O)c2ccc(NC(=O)c3ccc(Cl)cc3)cc2)CC1 [TCMDC-138403],115.5%
14,COc1cc(Nc2nccc(N3CCC(NS(=O)(=O)c4ccc(NC(C)=O)cc4)CC3)n2)cc(OC)c1OC [TCMDC-133634],-31.03%
15,COc1ccc(OCCCN2CCN(CC(c3ccc(F)cc3)N3CCN(C(C)C)CC3)CC2)c2ccccc12 (stereo not drawn) [TCMDC-135639],74.93%
16,CCOc1cc(Br)c(C(C)NC(=O)c2ccccc2)cc1OCC (centres unmarked) [TCMDC-123743],65.54%
17,N#Cc1ccccc1C1CCN(C2CCC(Nc3cc(-c4cccnc4)ccn3)CC2)CC1 (centres unmarked) [TCMDC-134834],-2.713%
18,O=C(/C=C/c1ccc(Cl)c(Cl)c1)N1CCC(NCc2c[nH]c3ccccc23)CC1 [TCMDC-134197],-0.4755%
19,CCOC(=O)NCC(=O)Nc1cccc(-c2cccc(-c3nc4ccc(C(F)(F)F)cc4[nH]3)c2)c1 [TCMDC-137047],-10.81%
20,Cc1cc(Nc2ccccc2)nc(Nc2ccccc2C)n1 [TCMDC-123883],4.396%
21,CC(C)(C)c1ccc(S(=O)(=O)Nc2cc(Cl)ccc2Cn2ccc(N3CCNCC3)nc2=O)cc1 [TCMDC-132581],5.996%
22,CC(=O)c1ccc(NC(=O)C2c3ccccc3C(=O)N(CC(C)C)C2c2cccs2)cc1 (stereo not drawn) [TCMDC-124757],58.39%
23,COC(=O)c1cccc(CNCc2ccc(-c3ccc(-c4nc5ccccc5[nH]4)s3)cc2)c1.O=C(O)C(F)(F)F [TCMDC-132945],-1.704%

row,Compound,% Inhibition
1,NC(Cc1cccc(I)c1)C(=O)NCC1CCCO1 (centres unmarked) [TCMDC-141273],-21.09%
2,CC[C@H]1CN2CC[C@H]1C[C@H]2[C@H](O)c1cc(N2CCCC2)nc2ccc(OC)cc12 [TCMDC-141217],-33.27%
3,CC(Cc1ccc(OCCCCOc2ccccc2)cc1)NCCCN1CCOCC1 (centres unmarked) [TCMDC-140018],107.6%
4,CC(=O)N1N=C(c2ccccc2)Sc2c1nc(-c1ccc(Cl)cc1)n2C(C)=O [TCMDC-125193],43.76%
5,CC(C)N1CCN(C(=O)c2ccc(CNCCCN3CCN(c4cccc(Cl)c4Cl)CC3)o2)CC1 [TCMDC-136521],-13.79%
6,Cc1cccc(-n2c(Nc3ccc(C)c(Cl)c3)nc3ccc(S(=O)(=O)NC(C)C(C)C)cc32)c1 (stereo not drawn) [TCMDC-136234],-15.02%
7,OC(CNCc1ccccc1OCc1ccccc1)c1cccc(I)c1 (stereo not drawn) [TCMDC-140522],41.43%
8,NCCNc1ccnc2cc(Cl)ccc12 [TCMDC-125850],23.17%
9,CCCn1cc2c(ccc3nc(N)nc(N)c32)n1 [TCMDC-137858],22.58%
10,Cc1cccc2[nH]c(-c3ccc(-c4cccc(NC(=O)CCc5cnc[nH]5)c4)cc3)nc12 [TCMDC-132153],72.28%
11,O=C(Nc1ccc(F)cc1)NC1CCN(c2ccnc3cc(Cl)ccc23)C1 (centres unmarked) [TCMDC-133407],-45.03%
12,c1ccc(CN2CCC(NCc3cccc(-c4cncc5ccccc45)c3)CC2)cc1 [TCMDC-134152],18.28%
13,CNC(=O)c1ccc2[nH]cc(C3CCN(CC4CCC(NC(=O)/C=C/c5ccc(Cl)c(Cl)c5)CC4)CC3)c2c1 (centres unmarked) [TCMDC-139979],15.16%
14,Cc1cccc2[nH]c(-c3cccc(-c4ccc(NC(=O)C(C)CN5CCN(C)CC5)cc4)c3)nc12 (stereo not drawn) [TCMDC-137151],58.09%
15,FC(F)c1nc2ccccc2n1-c1nc(N2CCOCC2)nc(N2CCOCC2)n1 [TCMDC-137004],98.45%
16,COc1ccc(C2CCN(CCCNC(=O)c3ccc(NC(=O)c4ccc(Cl)cc4)cc3)CC2)c(OC)c1 [TCMDC-138288],4.031%
17,O=C(/C=C/c1ccc(Cl)c(Cl)c1)NCCCCCN1CCCC(CNC(=O)Nc2ccc(C(F)(F)F)cc2)C1 (centres unmarked) [TCMDC-139521],91.99%
18,Cc1cc(N2CCCCC2)nc2ccc(NC(=O)c3cccc([N+](=O)[O-])c3)cc12 [TCMDC-124423],6.095%
19,CCCC(CNCc1cccc(OCC)c1)CNc1cc(=O)c2ccccc2[nH]1 (centres unmarked) [TCMDC-139432],35.2%
20,Fc1cccc(C=NNc2ccnc3ccccc23)c1 [TCMDC-142058],-35.92%
21,COc1cccc(-c2nn(C)c3sc(C(=O)NCCN4CCN(c5ccccc5F)CC4)cc23)c1 [TCMDC-123585],-24.43%
22,COc1coc(C(=O)NC2CCN(CC3(c4ccc(Cl)cc4)CCC3)CC2)c1OC [TCMDC-124835],70.44%
